The values below come from PubChem BioAssay (Tox21).

The structures appear in SMILES notation. Inconclusive results are not listed. Entries that show only a call come without a potency. A number with no mark means an inactive call. The source made the active and inactive calls. Unless noted, calls come from the whole dose curve; as a rule, active = well fitted cell-killing curve with a large enough effect in the repeat runs; inconclusive = weak or mixed curves, or effect the other way; inactive = no such curve, though single readings can be large or run the other way.
Potency is the fitted concentration of half-maximal effect.

Retinoic acid receptor RXR-alpha (Homo sapiens), sequence (P19793 whole entry, looked up): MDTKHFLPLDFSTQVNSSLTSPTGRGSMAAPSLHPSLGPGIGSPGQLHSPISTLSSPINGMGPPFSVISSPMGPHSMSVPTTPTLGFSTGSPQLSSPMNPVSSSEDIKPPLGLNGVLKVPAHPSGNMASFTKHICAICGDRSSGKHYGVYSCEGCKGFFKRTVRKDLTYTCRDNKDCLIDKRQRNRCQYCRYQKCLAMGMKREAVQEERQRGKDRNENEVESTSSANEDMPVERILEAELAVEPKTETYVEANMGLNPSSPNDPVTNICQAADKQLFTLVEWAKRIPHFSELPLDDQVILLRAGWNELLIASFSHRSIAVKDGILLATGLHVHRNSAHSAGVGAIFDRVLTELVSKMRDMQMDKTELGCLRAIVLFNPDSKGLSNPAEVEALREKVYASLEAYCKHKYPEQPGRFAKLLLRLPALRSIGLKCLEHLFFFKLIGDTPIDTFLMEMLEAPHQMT

In the first assay the target is Retinoic acid receptor RXR-alpha (Homo sapiens) (UniProt P19793). Kind of assay: qHTS assay to identify small molecule agonists of the RXR signaling pathway (AID 1159527; calls by dose curve; note: nearly all actives have a fitted effect of over 35% in size). The following applies: HEK293T RXRa-UAS-bla, beta-lactamase ratio, 16 h; series mostly up to 76.8 µM. A digest of the protocol:
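GeneBLAzer RXR-alpha-UAS-bla HEK 293T cells in 2% charcoal-stripped FBS medium were exposed to compounds for 16 hr at 37 C in agonist mode. Beta-lactamase reporter read as 460/530 nm FRET ratio after 2 hr substrate loading.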
With `CCc1cccc(CC)c1N(COC)C(=O)CS(=O)(=O)O`, the Potency result was “inactive”. On the same count and under the same terms, the value for `CCCCCCS` was “inactive”; that for `Cc1cc(=O)[nH]c(=O)[nH]1` was “inactive”. Regarding `CCc1cccc(CC)c1NC(=O)C(=O)O`, the Potency entry is “inactive”. Same read-out and setting: the value for `CCC(C)c1ccccc1` (stereo not given) was “inactive”. The same measure, in the same setting: next, `CC(=O)c1ccccc1N`: “inactive”; `CC1(C)COCN1`: “inactive”. Regarding `CC(C)=CCCC(C)CCOC(=O)C(C)C` (stereo not given), the Potency result is “inactive”. `Clc1cc(Cl)c(-c2c(Cl)c(Cl)cc(Cl)c2Cl)cc1Cl`: the Potency result was “inactive”.

Turning to `O=c1cccc[nH]1`, the Potency result was “inactive”. With `CCCCCCCOC(=O)c1ccccc1C(=O)OCCCCCCC`, the Potency result was “inactive”.

`CC(C)C(=O)OCc1ccccc1`: the Potency result was “inactive”. Turning to `C=CC(=C)CC/C=C(\C)CCC=C(C)C`, the activation was -18.2% [at 15.8 µM]. In the case of `CCc1c(Br)c(Br)c(Br)c(Br)c1Br`, the Potency is 38.9 µM (active). Consider `CCCCCCCCC(C)=O`, for which the Potency entry is “inactive”. For `CN(C)CCN1CCOCC1`, the Potency result is “inactive”. The same measure, in the same setting: the value for `CCc1ccc(C)nc1` was “inactive”; that for `CCCCCCCC(C)=O` was “inactive”; that for `CC(C)=CCCC(C)O` (stereo not given) was “inactive”. For the compound `COc1ccc(C#N)cc1`, the Potency result was “inactive”. Take `CCOC(=O)CC(C)O` (stereo not given): the Potency entry is “inactive”. Same read-out and setting: next, `CO[Si](CCC1CCC2OC2C1)(OC)OC` (stereo not given): “inactive”; `c1cc[nH]c1`: “inactive”. On to `O=S(=O)(O)c1cc(S(=O)(=O)O)c2ccc3c(S(=O)(=O)O)cc(S(=O)(=O)O)c4ccc1c2c43`, for which the activation was -3.71% [at 15.8 µM]. Turning to `OCCCS`, the Potency result is “inactive”.

In the case of `C=CC(C)C#N` (stereo not given), the Potency result is “inactive”. As for `C=CC(=O)OCCN(CC)CC`, the Potency result was “inactive”. Turning to `COc1cccc(OC)c1O`, the Potency result is “inactive”. For `CS(C)(=O)=O`, the Potency entry is “inactive”. On the same count and under the same terms, next, `OCCN1CN(CCO)CN(CCO)C1`: “inactive”.

`C/C=C/CO`: the Potency entry is “inactive”.

System in the next assay: not listed separately
The assay can be described thus: qHTS assay to identify small molecule agonists of the RXR signaling pathway - cell viability counter screen (AID 1159529). Note: nearly all actives have a fitted effect of over 50% in size. The following applies: RXR-alpha-bla HEK293T viability, CellTiter-Glo, 16 h; series mostly up to 76.8 µM. A digest of the protocol:
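RXR-alpha-UAS-bla HEK 293T cells in medium with 2% charcoal-stripped FBS were pre-incubated 5 hr, then compound-treated 16 hr at 37 C. Viability was read by CellTiter-Glo luminescence in the same wells as the beta-lactamase assay, with tetraoctyl ammonium bromide as positive control.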
In general terms: In qHTS, concentration-response curves come from the screen itself.
Turning to `COc1ccccc1OCCNCC(O)COc1cccc2[nH]c3ccccc3c12` (stereo not given), the Potency is 19 µM (active). With `CCc1cccc(CC)c1N(COC)C(=O)CS(=O)(=O)O`, the Potency result is “inactive”. On the same count and under the same terms, the value for `CCCCCCS` was “inactive”; that for `Cc1cc(=O)[nH]c(=O)[nH]1` was “inactive”; that for `CCc1cccc(CC)c1NC(=O)C(=O)O` was “inactive”. As to `CCC(C)c1ccccc1` (stereo not given), the Potency result is “inactive”. As to `CC(=O)c1ccccc1N`, the Potency entry is “inactive”. In the case of `CC1(C)COCN1`, the Potency result was “inactive”. As to `CC(C)=CCCC(C)CCOC(=O)C(C)C` (stereo not given), the Potency result was “inactive”. For `Clc1cc(Cl)c(-c2c(Cl)c(Cl)cc(Cl)c2Cl)cc1Cl`, the Potency result is “inactive”. Same read-out and setting: the value for `O=c1cccc[nH]1` was “inactive”. The same measure, in the same setting: next, `CCCCCCCCCCCCN(CCO)CCO`: 24.4 µM (active); `CCCCCCCOC(=O)c1ccccc1C(=O)OCCCCCCC`: “inactive”. As to `Cc1c(-c2ccc(O)cc2)n(Cc2ccc(OCCN3CCCCCC3)cc2)c2ccc(O)cc12`, the Potency is 26.8 µM (active). `CC(C)C(=O)OCc1ccccc1`: the Potency entry is “inactive”. For `C=CC(=C)CC/C=C(\C)CCC=C(C)C`, the activity change, negative = cytotoxicity was -8.98% [at 15.8 µM]. With `CCc1c(Br)c(Br)c(Br)c(Br)c1Br`, the Potency entry was “inactive”. Still for that read-out and setting: the value for `CCCCCCCCC(C)=O` was “inactive”; that for `CN(C)CCN1CCOCC1` was “inactive”; that for `CCc1ccc(C)nc1` was “inactive”. The same measure, in the same setting: next, `CCCCCCCC(C)=O`: “inactive”; `CC(C)=CCCC(C)O` (stereo not given): “inactive”; `COc1ccc(C#N)cc1`: “inactive”. In the case of `CCOC(=O)CC(C)O` (stereo not given), the Potency entry is “inactive”. On the same count and under the same terms, next, `CO[Si](CCC1CCC2OC2C1)(OC)OC` (stereo not given): “inactive”; `c1cc[nH]c1`: “inactive”.

As to `O=S(=O)(O)c1cc(S(=O)(=O)O)c2ccc3c(S(=O)(=O)O)cc(S(=O)(=O)O)c4ccc1c2c43`, the activity change, negative = cytotoxicity was -4.37% [at 15.8 µM]. On to `OCCCS`, for which the Potency entry was “inactive”. For the compound `C=CC(C)C#N` (stereo not given), the Potency entry is “inactive”. Take `C=CC(=O)OCCN(CC)CC`: the Potency result was “inactive”. As for `COc1cccc(OC)c1O`, the Potency result is “inactive”.

On to `CS(C)(=O)=O`, for which the Potency result is “inactive”. Take `OCCN1CN(CCO)CN(CCO)C1`: the Potency entry is “inactive”. The same measure, in the same setting: the value for `C/C=C/CO` was “inactive”.
